Here are results for 30 compounds from PubChem BioAssay (EPA / NIEHS).

One may read the AC50 as the concentration at which the activity in the assay is half-maximal.

“And” between values parts separate entries of the source, which are not always exact repeats. Equal entries are not always repeated. The source holds several records for some structures; these can differ, active in one and inactive in another. The source made the active and inactive calls. How the source made its calls: active means hit-call score of the fitted dose curve at least 0.9, where 1 is the maximum; inactive means score below 0.9.

Chain of Bile acid receptor (Homo sapiens) (Q96RI1 whole entry, looked up): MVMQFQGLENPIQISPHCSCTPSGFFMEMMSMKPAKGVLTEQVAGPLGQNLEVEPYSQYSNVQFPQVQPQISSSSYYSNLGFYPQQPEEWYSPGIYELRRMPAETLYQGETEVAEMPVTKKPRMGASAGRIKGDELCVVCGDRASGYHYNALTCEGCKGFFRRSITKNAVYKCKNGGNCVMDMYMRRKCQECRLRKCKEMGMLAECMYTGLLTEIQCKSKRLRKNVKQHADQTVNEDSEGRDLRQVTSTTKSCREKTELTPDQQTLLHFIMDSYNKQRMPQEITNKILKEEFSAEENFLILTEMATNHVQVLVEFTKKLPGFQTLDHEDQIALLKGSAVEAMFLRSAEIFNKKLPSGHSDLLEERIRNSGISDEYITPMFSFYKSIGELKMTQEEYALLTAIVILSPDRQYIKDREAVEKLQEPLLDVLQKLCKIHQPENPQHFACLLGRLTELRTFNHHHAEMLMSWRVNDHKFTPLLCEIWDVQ

For the experiment, the target named is Bile acid receptor (Homo sapiens) (UniProt Q96RI1). The experiment can be described thus: ATG_IR1_CIS: Attagene CIS-FACTORIAL HepG2 Assay for human Nuclear Receptor Subfamily 1 Group H Member 4 (NR1H4), IR1 submotif (AID 2282946). The following applies: IR1 reporter transcription, actives raise or lower the signal. Here is the method:
ATG_CIS is a cell-based, multiplexed-readout assay that uses HepG2, a human liver cell line, with measurements taken at 24 hours after chemical dosing in a 24-well plate.ATG_IR1_CIS is one of 52 assay component(s) measured or calculated from the ATG_CIS assay. It is designed to make measurements of mRNA induction, a form of inducible reporter, as detected with fluorescence intensity signals by Reverse transcription polymerase chain reaction (RT-PCR) and Capillary electrophoresis technology.Data from the assay component ATG_IR1_CIS was analyzed into 1 assay endpoint. This assay endpoint, ATG_IR1_CIS, was analyzed with bidirectional fitting relative to DMSO as the negative control and baseline of activity. Using a type of inducible reporter, measures of mRNA for gain or loss-of-signal activity can be used to understand the reporter gene at the transcription factor-level as they relate to the gene NR1H4. Furthermore, this assay endpoint can be referred to as a primary readout, because this assay has produced multiple assay endpoints where this one serves a reporter gene function. To generalize the intended target to other relatable targets, this assay endpoint is annotated to the nuclear receptor intended target family, where the subfamily is non-steroidal.
Human liver HepG2 cells are transiently transfected with multiple reporter transcription units (MRTUs) in 6-well plates using FuGene 6 reagent (Roche; 3 ml FuGene/1 mg DNA). The MRTU constructs are regulated by a cis-regulating element (promoter). […] A major difference between the CIS and TRANS system is that in CIS activities of endogenous TFs are measured, whereas the TRANS assay evaluates changes in activities of exogenous, chimeric NR-Gal4 proteins. […] At the end of 24 hour incubation, total RNA was isolated using TriZol reagent (Invitrogen). The isolated RNA is then reverse-transcribed using oligo(dT) primer and Mo-MLV reverse transcriptase (Invitrogen) with DNAse I (Ambion) treatment for 30 min. The one-tenth of the produced cDNA was amplified by PCR using Taq DNA polymerase (Invitrogen) and two reporter sequence-specific primers. The PCR products were fluorescently labeled by primer extension with 6-arboxyfluorescein (6-FAM) 5'-labeled reporter sequence-specific primer (2 min at 95 C, 20 s at 68 C and 10 min at 72 C) and these products were digested with 5U of HpaI (New England Biolabs) for 2h at 37 C. The fragments were purified using Qiaquick PCR columns (Qiagen), analyzed on an ABI 3130xL genetic analyzer (Applied Biosystems) with peak positions identified by using a set of X-rhodamine (ROX)-labeled MapMarker1000 molecular weight standards (BioVentures). The raw capillary electrophoresis data was processed using Attagraph software (Attagene).
For the compound `Cc1cc2c3c(c1)C(c1ccccc1)=N[C@@H](NC(=O)c1ccncc1)C(=O)N3CC2`, the call was inactive.

Turning to `C[C@]12CCC(=O)C=C1CC[C@@H]1[C@@H]2CC[C@@]2(C)[C@H]1CC[C@]2(C)O`, the call was inactive.

As for `Cc1cccc([N+](=O)[O-])c1`, the outcome was inactive.

As for `Oc1ccc(Cl)cc1Cl`, the outcome was inactive.

For the compound `ClC(Cl)=C(c1ccc(Cl)cc1)c1ccc(Cl)cc1`, the call was inactive; the AC50 is 21.5 µM (active) and 27.7 µM (active) and 184 µM (active).

Turning to `CCC(C)(c1ccc(O)cc1)c1ccc(O)cc1`, the AC50 is 43 µM (active) and 33.4 µM (active) and 54.5 µM (active); the outcome was inactive.

In the case of `C1CC2OC2CC1C1CO1` (centres undefined), the compound was classed as inactive.

For the compound `CC(C)(c1ccccc1)c1ccc(O)cc1`, the outcome was inactive and the AC50 is 33.4 µM (active).

For `Cc1cc(O)ccc1Cl`, the compound was classed as inactive.

Regarding `CCC(C)c1cc([N+](=O)[O-])cc([N+](=O)[O-])c1O` (centres undefined), the outcome was inactive.

With `O=C(O)C(F)(F)C(F)(F)C(F)(F)C(F)(F)C(F)(F)C(F)(F)C(F)(F)C(F)(F)F`, the call was inactive.

Take `C[C@]12CCC(=O)C=C1CC[C@@H]1[C@@H]2CC[C@]2(C)C(=O)CC[C@@H]12`: the compound was called inactive.

For the compound `N#Cc1ccc(N(CC(N)=O)CC(F)(F)F)cc1C(F)(F)F`, the result was inactive.

As for `NS(=O)(=O)C(F)(F)C(F)(F)C(F)(F)C(F)(F)C(F)(F)C(F)(F)C(F)(F)C(F)(F)F`, the result was inactive and the AC50 was 9.66 µM (active).

On to `Cc1cccc(C)c1N`, for which the outcome was inactive.

As to `O=S(=O)(O)C(F)(F)C(F)(F)C(F)(F)C(F)(F)C(F)(F)C(F)(F)F`, the outcome was inactive.

Take `CN(C)c1nc(=O)n(C2CCCCC2)c(=O)n1C`: the compound was classed as inactive.

Regarding `OCC(O)CO`, the outcome was inactive.

For `Oc1c(Cl)c(Cl)c(Cl)c(Cl)c1Cl`, the call was inactive.

For the compound `c1ccc(-c2ccccc2)cc1`, the call was inactive.

Consider `CC1=C2C[C@H]3[C@@H](CC=C4C[C@@H](O)CC[C@@]43C)[C@@H]2CC[C@]12O[C@@H]1C[C@H](C)CN[C@H]1[C@H]2C`, for which the AC50 is 8.12 µM (active).

Consider `CO/C=C(/C(=O)OC)c1ccccc1COc1cccc(C(F)(F)F)n1`, for which the AC50 is 26.4 µM (active).

Regarding `COc1ccc(O)c(C(C)(C)C)c1`, the result was inactive.

As to `CCSC(=O)N(CC)C1CCCCC1`, the compound was classed as inactive.

For `CCCCCCCCOC(=O)c1ccccc1C(=O)OCCCCCCCC`, the compound was called inactive.

Consider `CC(c1ccc(O)cc1)(c1ccc(O)cc1)c1ccc(O)cc1`, for which the AC50 was 11.1 µM (active).

`O=NN(c1ccccc1)c1ccccc1`: the compound was classed as inactive.

Regarding `CCCCCCCCCC[N+](C)(C)CCCCCCCCCC`, the AC50 is 5.11 µM (active).

For `c1cc2ccc3cccc4ccc(c1)c2c34`, the call was inactive.

`Clc1ccc(C(Cl)(Cl)Cl)cc1`: the result was inactive.
